Measurements taken from PubChem BioAssay (Tox21).
Several values for one entry are separate records, joined by “and”; a condition that tells them apart may be missing. Equal entries are not always repeated. Records with an inconclusive call do not appear. A number with no mark means an inactive call. Activity calls are given as the source filed them. Unless noted, calls come from the whole dose curve.

assay: qHTS assay to identify small molecule agonists of the hypoxia (HIF-1) signaling pathway - cell viability counter screen (AID 1224844); settings: HRE-bla ME-180 viability, CellTiter-Glo luminescence, 17 h; series mostly up to 76.8 µM; activity change, negative = cytotoxicity: at the top concentration; note: nearly all actives have a fitted effect of over 50% in size; note: potency is the fitted concentration of half-maximal effect
Procedure, shortened: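 Cells (HRE-bla ME-180, 2,000 per well) sat 5 hrs at 37C, got compound for 17 hrs, were read for CCF4-AM FRET, and were finally lysed with CellTiter-Glo for a 30 min room-temperature luminescence read.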
% is set by controls: 0 for no effect and ±100 for the full control effect.

Compound	activity change, negative = cytotoxicity	Potency
CCCOC(=O)c1cc(O)c(O)c(O)c1	-23.8%	–
CCCCCCCCCCCCc1ccccc1O	–	19.5 µM (active)
O=C(Nc1ccccc1SSc1ccccc1NC(=O)c1ccccc1)c1ccccc1	–	15.6 µM (active) and 21.9 µM (active)
Nc1cc(Cl)c(-c2cc(Cl)c(N)cc2Cl)cc1Cl	–	38.9 µM (active)
CN(C)c1ccc(C(=C2C=CC(=[N+](C)C)C=C2)c2ccccc2)cc1	–	11 µM (active) and 5.35 µM (active)
CCn1c2ccccc2c2cc(N)ccc21	–	inactive
c1cc(C(c2ccc(OCC3CO3)cc2)C(c2ccc(OCC3CO3)cc2)c2ccc(OCC3CO3)cc2)ccc1OCC1CO1 (stereo unspecified)	–	inactive
CCCCCCCCCCCCCC[P+](CCCC)(CCCC)CCCC	–	21.8 µM (active) and 21.9 µM (active)
CCCCC(CC)COC(=O)CC(C(=O)OCC(CC)CCCC)S(=O)(=O)O (stereo unspecified)	–	26.5 µM (active) and 21.9 µM (active)
CC1COc2c(N3CCN(C)CC3)c(F)cc3c(=O)c(C(=O)O)cn1c23 (stereo unspecified)	-1.9% [at 35.3 µM]	–
CC(C)CCCCCCc1ccc(O)cc1	–	11.2 µM (active)

assay: qHTS assay to identify small molecule agonists of H2AX (AID 1224845; active = well fitted activation curve with a large enough effect in the signal ratio in the repeat runs, not every such curve was filed as active; the % refers to the signal ratio; note: potency is the fitted concentration of half-maximal effect); settings: CHO-K1 phospho-H2AX Ser139 HTRF, 3 h; series mostly up to 154 µM; activation (H2AX phosphorylation): at the top concentration
Procedure, shortened: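 Wild-type CHO-K1 cells, plated overnight, exposed 3hr at 37C to 15 concentrations (0.76% DMSO final). Lysed, then HTRF anti-pH2AX (S139) cryptate and anti-H2AX-d2 antibodies, 24 hr room temperature; 665/620 nm emission read.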

Compound	Potency	activation (H2AX phosphorylation)
Oc1ccc(Cl)cc1Cc1cc(Cl)ccc1O	inactive	–
C/C=C/c1ccc(OCC)c(O)c1	–	1.2%
O=C1OC2(c3ccc(O)cc3Oc3cc(O)ccc32)c2ccccc21	–	5.46%
COc1nc(C)nc(Cl)c1NC1=NCCN1	–	-2.28% [at 70.9 µM]
O=C(O)c1cn(-c2ccc(F)cc2)c2cc(N3CCNCC3)c(F)cc2c1=O	inactive	–
CC(N)=O	–	-3.32% [at 401 µM]
CC1=C(C=O)C(C)(C)CC=C1	–	-5.46%
O=C1Nc2ccccc2C1(c1ccc(O)cc1)c1ccc(O)cc1	inactive	–
CC(COc1ccccc1)N(CCCl)Cc1ccccc1 (stereo unspecified)	113 µM (active)	–
Nc1nc2ccccc2[nH]1	inactive	–
Oc1c(Cl)cc(Cl)cc1Sc1cc(Cl)cc(Cl)c1O	inactive	–
C[N+]1([O-])CCOCC1	–	-0.887%
CC(C)(O)CCC(C)(C)O	–	3.03%
CC(=O)OCCOCCOCCOC(C)=O	inactive	–
O=C(Cl)c1cccc(C(=O)Cl)c1	inactive	–
CCCCCCCCCCCCc1ccccc1O	55.9 µM (active) and 40.1 µM (active)	–
C=C(C)C(=O)O	inactive	–
O=C(Nc1ccccc1SSc1ccccc1NC(=O)c1ccccc1)c1ccccc1	18 µM (active)	–
CCCCC(CC)COC(=O)CC(C(=O)OCC(CC)CCCC)S(=O)(=O)O (stereo unspecified)	inactive	–
CC1COc2c(N3CCN(C)CC3)c(F)cc3c(=O)c(C(=O)O)cn1c23 (stereo unspecified)	–	0.389% [at 70.9 µM]
Cc1cccc(O)c1C	inactive	–

assay: qHTS assay to identify small molecule agonists of the hypoxia (HIF-1) signaling pathway (AID 1224846; active = well fitted activation curve with a large enough effect in the signal ratio in the repeat runs, not every such curve was filed as active; the % refers to the signal ratio); settings: HRE-bla ME-180 cells, beta-lactamase ratio, 17 h; series mostly up to 76.8 µM; activation: at the top concentration
Procedure, shortened: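 A low-serum medium (0.5% dialyzed FBS) holding 2,000 HRE-bla ME-180 cells per well is preincubated for 5 hrs, dosed with compounds by pintool, and kept a further 17 hrs at 37C, 5% CO2 before CCF4-AM FRET detection of beta-lactamase.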

Compound	activation	Potency
Nc1ccc(O)cc1	-0.92% [at 35.5 µM]	–
C/C=C/c1ccc(OCC)c(O)c1	–	inactive
CC1=C(C=O)C(C)(C)CC=C1	-0.694%	–
O=C1Nc2ccccc2C1(c1ccc(O)cc1)c1ccc(O)cc1	1.89% [at 35.5 µM]	–
C[N+]1([O-])CCOCC1	-0.121%	–
CC(C)(O)CCC(C)(C)O	-0.0594%	–
CC(=O)OCCOCCOCCOC(C)=O	–	inactive
O=C(Cl)c1cccc(C(=O)Cl)c1	–	inactive
CCCOC(=O)c1cc(O)c(O)c(O)c1	–	inactive
C=C(C)C(=O)O	–	inactive
c1cc(C(c2ccc(OCC3CO3)cc2)C(c2ccc(OCC3CO3)cc2)c2ccc(OCC3CO3)cc2)ccc1OCC1CO1 (stereo unspecified)	0.493%	–
Cc1cccc(O)c1C	0.242%	–

assay: qHTS assay to identify small molecule agonists of H2AX - cell viability counter screen (AID 1224847); settings: CHO-K1 viability, CellTiter-Glo luminescence, 3 h; series mostly up to 154 µM; activity change, negative = cytotoxicity: at the top concentration; note: nearly all actives have a fitted effect of over 30% in size; note: potency is the fitted concentration of half-maximal effect; for activity change, negative = cytotoxicity: top concentration of the series differs between compounds
Procedure, shortened: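 CHO-K1 wt, 1000 cells/well, o/n 37C; cpds 15 conc, 3 h 37C, 0.76% DMSO; CellTiter-Glo, 30 min RT, luminescence.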

Compound	activity change, negative = cytotoxicity	Potency
Nc1ccc(O)cc1	10.9% [at 70.9 µM]	–
CCN(CC)C(=S)SSC(=S)N(CC)CC	7.19% [at 70.9 µM]	–
Oc1ccc(Cl)cc1Cc1cc(Cl)ccc1O	–	51.4 µM (active) and 31.8 µM (active)
C/C=C/c1ccc(OCC)c(O)c1	–	inactive
O=C1OC2(c3ccc(O)cc3Oc3cc(O)ccc32)c2ccccc21	–	inactive
CC(C)(C)c1ccc(O)c(C(C)(C)C)c1	–	89.4 µM (active)
CC[C@H]1CN2CCc3cc(OC)c(OC)cc3[C@@H]2C[C@@H]1C[C@H]1NCCc2cc(OC)c(OC)cc21	–	inactive
COc1nc(C)nc(Cl)c1NC1=NCCN1	-0.738% [at 70.9 µM]	–
O=C(O)c1cn(-c2ccc(F)cc2)c2cc(N3CCNCC3)c(F)cc2c1=O	–	inactive
CC(N)=O	2.22% [at 401 µM]	–
CC1=C(C=O)C(C)(C)CC=C1	2.36%	–
O=C1Nc2ccccc2C1(c1ccc(O)cc1)c1ccc(O)cc1	–	inactive
COc1ccc(CCN2CCC(Nc3nc4ccccc4n3Cc3ccc(F)cc3)CC2)cc1	–	32.6 µM (active)
Nc1nc2ccccc2[nH]1	–	inactive
CCN(CC)CCOc1ccc(/C(=C(\Cl)c2ccccc2)c2ccccc2)cc1	–	81.7 µM (active)
C[N+]1([O-])CCOCC1	0.432%	–

Compound	activity change, negative = cytotoxicity	Potency
Cc1cc(C2(c3cc(C)c(O)cc3C)OS(=O)(=O)c3ccccc32)c(C)cc1O	–	inactive
CC(C)(O)CCC(C)(C)O	-4.99%	–
CC(=O)OCCOCCOCCOC(C)=O	–	inactive
O=C(O[C@@H]1Cc2c(O)cc(O)cc2O[C@@H]1c1cc(O)c(O)c(O)c1)c1cc(O)c(O)c(O)c1	–	inactive
O=C(Cl)c1cccc(C(=O)Cl)c1	–	inactive
CCCOC(=O)c1cc(O)c(O)c(O)c1	–	inactive
CCCCCCCCCCCCc1ccccc1O	–	55.9 µM (active) and 40.1 µM (active)
C=C(C)C(=O)O	–	inactive
Nc1cc(Cl)c(-c2cc(Cl)c(N)cc2Cl)cc1Cl	–	101 µM (active) and 113 µM (active)
CCn1c2ccccc2c2cc(N)ccc21	-14.4%	–
c1cc(C(c2ccc(OCC3CO3)cc2)C(c2ccc(OCC3CO3)cc2)c2ccc(OCC3CO3)cc2)ccc1OCC1CO1 (stereo unspecified)	–	inactive
CCCCCCCCCCCCCC[P+](CCCC)(CCCC)CCCC	–	3.99 µM (active) and 31.8 µM (active)
CCCCC(CC)COC(=O)CC(C(=O)OCC(CC)CCCC)S(=O)(=O)O (stereo unspecified)	–	86.4 µM (active) and 80 µM (active)
CC1COc2c(N3CCN(C)CC3)c(F)cc3c(=O)c(C(=O)O)cn1c23 (stereo unspecified)	1.67% [at 70.9 µM]	–
CC(C)CCCCCCc1ccc(O)cc1	–	91.4 µM (active) and 56.6 µM (active)
Cc1cccc(O)c1C	–	inactive
